# Compound activity: PubChem BioAssay, National Center for Advancing Translational Sciences (NCATS)
# HCV inhibitor: qHTS Assay for Inhibitors of Hepatitis C Virus (HCV) | Huh7.5.1 HCVcc-Cre infection, luciferase reporter, 44 h | Potency, µM (titrated, usually from 41.8 µM), for inactives: at the top dose activity change, negative = inhibition, actives largely listed as inhibitors | hit rate 3.4% among 340,000; note: potency is the fitted concentration of half-maximal effect
#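 Luciferase read-out (15 sec integration) after a 15 min room-temperature substrate step quantifies HCVcc-Cre infection. Cells, 1,000 per well, had compound added 4 h post-plating, then virus at ~0.5 moi, and were cultured 44 h.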
# HCMV inh: qHTS Assay for inhibitors of the human cytomegalovirus (HCMV); HFF cells, HCMV-luciferase reporter, 72 h; stronger effect = lower value; hit rate 4.5% among 410,000; activity change, negative = inhibition, % at 57.5 µM; in the data active = activity change below about -60%; inconclusive = no clear call, values can overlap the other calls; inactive = above about -39%
#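 Two compound doses tested in HFFs infected with HCMV-luciferase, MOI 1 PFU/cell, 72 h at 37C. Lysate luminescence read with OneGlo; data normalized against buffer-only and 10uM Salinomycin inhibitor controls.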
# AmpC inh detg: qHTS Inhibitors of AmpC Beta-Lactamase (assay with detergent). Potency, µM (highest dose often 114 µM), for inactives: top-dose activity change, negative = inhibition, actives largely listed as inhibitors. hit rate 0.041% among 370,000. AmpC hydrolysis of nitrocefin, absorbance 480 nm, 0.01% Triton. AID 485294, 2010;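 note: potency is the fitted concentration of half-maximal effect; 0% = no-compound wells and -100% = no-enzyme wells; nearly all actives have a fitted effect of over 25% in size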
# Target sequence (P00811 whole entry, looked up): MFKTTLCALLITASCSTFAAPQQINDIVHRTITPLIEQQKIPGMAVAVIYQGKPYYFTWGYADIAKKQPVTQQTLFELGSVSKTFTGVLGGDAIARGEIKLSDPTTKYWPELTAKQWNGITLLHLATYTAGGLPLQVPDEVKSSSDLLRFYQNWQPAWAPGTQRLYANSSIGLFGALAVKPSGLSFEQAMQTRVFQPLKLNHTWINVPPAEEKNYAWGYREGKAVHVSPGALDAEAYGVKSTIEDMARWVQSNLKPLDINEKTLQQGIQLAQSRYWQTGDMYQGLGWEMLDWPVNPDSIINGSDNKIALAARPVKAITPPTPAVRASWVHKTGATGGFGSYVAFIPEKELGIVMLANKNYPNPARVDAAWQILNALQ
#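 20 mM phosphate pH 7.0 + 0.01% (detergent screen) or 0.0001% Triton X-100; 5.3 nM AmpC reagent; cpd preinc 15 min RT; nitrocefin (800 uM stock) to start; A480 q20 s × 4 min; Activity was normalised to no-enzyme and no-compound control wells.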
# AmpC no deterg: qHTS Inhibitors of AmpC Beta-Lactamase (assay without detergent); AmpC nitrocefin hydrolysis, absorbance 480 nm, 0.0001% Triton; Potency, µM (highest dose often 57.1 µM), inactives show at the top dose activity change, negative = inhibition, most hits filed as inhibitors; hit rate 0.52% among 330,000;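 note: potency is the fitted concentration of half-maximal effect; plate controls were no compound for no effect and no enzyme for full effect; nearly all actives have a fitted effect of over 20% in size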
#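 20 mM phosphate pH 7.0 + 0.01% (detergent screen) or 0.0001% Triton X-100; 5.3 nM AmpC reagent; cpd preinc 15 min RT; nitrocefin (800 uM stock) to start; A480 q20 s × 4 min; Activity was normalised to no-enzyme and no-compound control wells.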
# FMDV inh: High Throughput Screening for Foot and Mouth Disease Virus Antivirals | Potency, µM (doses to about 57.9 µM), for inactives: at the highest dose activity change, negative = inhibition, actives largely listed as inhibitors | hit rate 1.2% among 410,000 | FMDV antiviral cell-based qHTS; calls by dose curve; tested in HEK293T cells; note: read-out not given here; potency is the fitted concentration of half-maximal effect; nearly all actives have a fitted effect of over 45% in size
# * = called active by the depositor; ? = inconclusive; / = no result given; ! = not confirmed by another sample; [ ] = dose if it differs, or a comment. Hits are enriched below; roughly 7.3% of the tested compounds scored in any of these assays. Unless noted, calls come from the whole dose curve; as a rule, active = well fitted curve in the direction sought with a large enough effect; inconclusive = small, poorly fitted or top-dose-only effect, or another doubt; inactive = no such curve, though single readings can be large; an effect the other way counts as inactive or inconclusive. Unless noted, % is set by controls: 0 for no effect and ±100 for the full control effect.
SMILES,HCV inhibitor,HCMV inh,AmpC inh detg,AmpC no deterg,FMDV inh
CCS(=O)(=O)N1CCC(C(=O)NCc2ccc3c(c2)OCO3)CC1,14%,20,-3%,-4%,4%
Cc1sc2ccccc2c1CC1=NCCN1,3.2µM*,-31,0%,2%,?
CC(=O)c1nn(-c2cccc(Br)c2)cc1C(=O)c1ccco1,-22%,7,?,-15%,-1%
COc1ccc2c(c1)c(C(=O)O)c(C)n2-c1ccccc1,?,13,-6%,-21%,-12%
Cc1ccc(-c2csc(NC(=O)COc3ccc(N(C)S(=O)(=O)c4ccc(C)cc4)cc3)n2)cc1,7.9µM*,?,-11%,-52%,-28%
O=C(NCC(c1ccco1)N1CCCCC1)c1ccc([N+](=O)[O-])s1 (stereo not drawn),0.56µM*,9,/,-27%,-9%
CCOc1ccc(/C=C/C(=O)c2ccc(-c3ccccc3)cc2)cc1,29%,-61*,-13%,-53%,-8%
COc1ccc(N2C(=O)/C(=C/c3cccs3)NC2=S)cc1,7%,0,2%,-34%,-9%
O=C(O)c1cccnc1Nc1ccc(Cl)cc1,5%,-72*,0%,-15%,18%
COc1ccc(OCC(=O)Nc2cc(-c3nn(C)c(=O)c4ccccc34)ccc2OC)cc1,8.9µM*,16,1%,16%,?
COc1ccc(-c2csc(N(CCCN(C)C)C(=O)c3ccccc3C)n2)cc1,?,-61*,5%,257%,1%
COc1ccc(NC(=O)c2cc3ccccc3cc2OC)cc1OC,11µM*,-1,3%,77%,11%
COc1cccc(CC(=O)NCC2Cc3cc(Cl)cc(-c4ncccn4)c3O2)c1 (stereo not drawn),/,/,/,/,-11%
Cc1ccc(C(=O)NC2CC(C)(C)NC(C)(C)C2)cc1S(=O)(=O)N1CCOCC1,-8%,-11,/,/,-19%
O=c1cc(C(F)(F)F)[nH]c2ccccc12,-1%,13,1%,-7%,-4%
COc1ccc(CCN2C(=O)c3[nH]nc(-c4ccccc4O)c3C2c2ccccc2)cc1OC (stereo not drawn),11µM*,?,-13%,-20%,?
CCOc1ccc(-c2csc(NNC3=NCCCCC3)n2)cc1,-25%,-28,-11%,-5%[11.4 µM],-26%
O=C(c1cccc(S(=O)(=O)N2CCc3ccccc3C2)c1)N1CCN(c2ccc(O)cc2)CC1,?,-65*,-7%,-32%,-40%
Clc1ccc(Cn2cnc3ccccc32)cc1,?,-70*,5%,-14%,?
CC(=O)c1cccc(-c2ccnc3c2CC(C(=O)NCc2ccccc2)O3)c1 (stereo not drawn),/,-86*,/,/,-9%
O=C(Nc1nc(-c2ccc(F)cc2)cs1)C1CCN(C(=O)c2ccc(F)cc2)CC1,?,-80*,-1%,23%,11µM*
CCCN1C(=O)COc2ccc(-c3n[nH]c(=O)c4ccccc34)cc21,-23%,-102*,6%,-35%,?
Cc1ccc(NC(=S)NCC2CCCO2)cc1C (stereo not drawn),-14%,-9,-4%,-26%,23%
Cc1ccc(NC(=O)CSc2nnc3ccc(-c4ccncc4)nn23)cc1,15%,?,?,7%,0%
Cc1nc(SCC(=O)N2CCOCC2)c2c(C)c(C)sc2n1,-26%,-27,-3%,10%,-5%
SMILES,HCV inhibitor,HCMV inh,AmpC inh detg,AmpC no deterg,FMDV inh
C=CC[C@@H](CC(=O)N[C@H](CO)Cc1ccccc1)C(=O)N[C@@H](COC(=O)[C@@H](CC=C)Cc1ccc(F)cc1)Cc1ccccc1,?,?,/,-4%,-12%
COc1cccc(NC(=O)c2ccc(CN3CCN(c4ccccc4)CC3)cc2)c1,14µM*,-67*,?,-19%,?
CC1CN(c2cnn(C(C)C)c(=O)c2Cl)CC(C)O1 (stereo not drawn),6%,36,-10%,-9%,-21%
Cc1cc(C)cc(OCC(=O)OCC(=O)Nc2cc(S(=O)(=O)N3CCOCC3)ccc2Cl)c1,-1%,6,/,23%,-9%
C[C@@H]1NC(=O)[C@H](CCC(N)=O)NC(=O)c2cc([N+](=O)[O-])cc(I)c2NCCC[C@@H](C(N)=O)NC1=O,-5%[8.37 µM],-21,-4%,1%,4%
N#CC(c1ccccc1O)N1N=C(c2ccccc2)CC1c1ccccc1 (stereo not drawn),?,-61*,-7%,-53%,37%
O=C(c1cccc(Oc2ccccc2)c1)N1CCN(c2ccccn2)CC1,?,-72*,?,-4%[11.4 µM],-13%
COc1ccc([C@H]2CC(=O)C=C(c3ccc(CNC(=O)OC(C)(C)C)cc3)C2)cc1,?,21,-7%,0%,?
COc1ccc(NC(=O)C[C@@H]2C(=O)N(c3ccc(OC)cc3)CC2(C)C)cc1,/,-3,/,/,-25%
Cc1c(NC(=O)c2cc(-c3ccccc3O)on2)c(=O)n(-c2ccccc2)n1C,-5%,-24,-6%,-19%,-12%
COc1ccc(CNC(=O)CSc2ncc3c(n2)-c2cc(Cl)ccc2N(C)S3(=O)=O)cc1,/,-1,2%,/,-23%
O=C(NC1CCC(O)CC1)c1ccc2c(c1)S(=O)(=O)N=C1CCCCCN12 (stereo not drawn),19%,22,?,0%,13%
COc1ccc(NS(=O)(=O)c2cccc(C(=O)NCc3ccccc3CN3CCCC3)c2)cc1,11µM*,0,0%,23%,-4%
Cc1ccc(-n2c(SCC(=O)Nc3cccc(S(=O)(=O)NC4=NCCCCC4)c3)nc3ccccc3c2=O)cc1,?,-66*,-1%,-6%,7%
COc1cccc(NC(=O)CCC(=O)N2Cc3ccccc3Oc3ncccc32)c1,/,6,26%,/,-16%
O=C(CN1C(=O)c2ccccc2C1=O)NC1CCS(=O)(=O)C1 (stereo not drawn),/,2,/,/,9%
Cc1ccc(CNC(=O)c2nc(S(=O)(=O)Cc3ccc(C)cc3)ncc2Cl)cc1,/,19,4%,/,-50%
C/C(=N\NC(=O)CSc1nc2ccccc2s1)c1cccnc1,-16%,2,8%,-11%,-28%
CC1CCN(CCOc2cccc(Br)c2)CC1,1%,-22,-10%,-23%,10%
Cc1[nH]c2ccccc2c1/C=C/c1nc2ccccc2c(=O)n1-c1cccc([N+](=O)[O-])c1,8%,-86*,1%,-19%,-15%
O=C(NC1CCCC1)C(c1cccs1)N(C(=O)c1ccco1)c1ccc2c(c1)OCCO2 (stereo not drawn),?,-62*,?,-4%,-2%
Cc1ccc(NC(=O)CN(C)C(=O)c2sc3cc(Cl)ccc3c2Cl)cc1,-4%[8.37 µM],-18,-6%,-9%,-13%
C=C1C[C@@]2(C)CCCC3=CC(=O)C=C[C@@]32c2ccc(OC)c(OC)c21,/,-4,/,/,/
Cc1cc(C)nc(Nc2nc(C(N)Cc3ccc(C(F)(F)F)cc3)cs2)n1 (stereo not drawn),/,-16,/,/,0%
